Test results as given in PubChem BioAssay (NCI).
This is part of a sample that, as a whole, favours compounds with a hit. Of some 79,000 tested, about 15% had one in any assay. Values without a mark were called inactive. Active and inactive are the calls of the source. No stated cut-off is given here; in the data, active means growth inhibition above about 70%; inactive means the rest.

What was measured:
[1] = NCI Yeast Anticancer Drug Screen. Data for the wt1 strain (AID 149);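 further: 0% = growth of vehicle-treated wt1 cultures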; conditions: S. cerevisiae wt1 strain (SPY 50644) growth inhibition, active compounds read high
In short: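 Vehicle-normalised growth inhibition; strain wt1; compound exposure.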

[2] = NCI Yeast Anticancer Drug Screen. Data for the rad50EPP+ strain (AID 151);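 further: 0% = growth of vehicle-treated control cultures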; conditions: S. cerevisiae rad50 mutant strain, active compounds read high
In short: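 Vehicle-normalised growth inhibition; rad50EPP+ yeast strain, altered in DNA damage repair, compound-treated.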

[3] = NCI Yeast Anticancer Drug Screen. Data for the mgt1 strain (AID 153); conditions: S. cerevisiae mgt1 mutant growth inhibition, active compounds read high
In short: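 Vehicle-normalized growth inhibition is determined in mgt1 yeast, a strain selected for a defined alteration in DNA repair or cell cycle control.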

[4] = NCI Yeast Anticancer Drug Screen. Data for the rad50 strain (AID 155);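 further: 0% = growth of vehicle-only cultures of the same strain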; conditions: S. cerevisiae rad50 strain growth inhibition, active compounds read high
In short: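 A DNA repair-deficient yeast mutant serves as the test organism; compound-induced growth inhibition is calculated against vehicle-treated cells.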

[5] = NCI Yeast Anticancer Drug Screen. Data for the mec2-1 strain (AID 157); conditions: S. cerevisiae mec2-1 strain, active compounds read high
In short: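 Mutant yeast (mec2-1) grown with compound; growth inhibition relative to vehicle control reported.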

[6] = NCI Yeast Anticancer Drug Screen. Data for the rad14 strain (AID 159);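 further: 0% = growth of vehicle-treated control cultures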; conditions: S. cerevisiae rad14 strain growth inhibition, active compounds read high
In short: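 Vehicle-treated cultures served as the baseline for growth inhibition of a DNA repair-mutant yeast strain exposed to each compound.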

[7] = NCI Yeast Anticancer Drug Screen. Data for the sgs1 mgt1 strain (AID 161);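 further: 0% = growth of cultures given vehicle only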; conditions: S. cerevisiae sgs1 mgt1 strain, active compounds read high
In short: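 Percent growth inhibition was derived by comparing compound-exposed mutant yeast with vehicle-exposed cultures. The strain carries alterations in DNA damage repair.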

[8] = NCI Yeast Anticancer Drug Screen. Data for the CLN2oe strain (AID 163);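 further: 0% = growth of vehicle-only control cultures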; conditions: S. cerevisiae CLN2oe strain, active compounds read high
In short: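 Compounds are applied to yeast harbouring a defined cell-cycle control change; reduced growth compared with vehicle-treated controls gives the value.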

[9] = NCI Yeast Anticancer Drug Screen. Data for the cln2 rad14 strain (AID 165);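 further: 0% = growth equal to vehicle treated cultures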; conditions: S. cerevisiae cln2 rad14 strain, active compounds read high
In short: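 Readout is yeast growth inhibition versus vehicle-treated controls, using a strain with cln2 and rad14 alterations exposed to compound.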

[10] = NCI Yeast Anticancer Drug Screen. Data for the bub3 strain (AID 167); conditions: S. cerevisiae bub3 mutant strain, active compounds read high
In short: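 Inhibition values come from growth of compound-treated mutant yeast normalised to vehicle-treated controls.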

[11] = NCI Yeast Anticancer Drug Screen. Data for the wt2 strain (AID 169);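 further: 0% = growth of vehicle-treated yeast cultures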; conditions: S. cerevisiae wt2 strain growth inhibition, active compounds read high
In short: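 Against vehicle-treated controls, the growth of yeast exposed to each compound was compared, and the inhibition was recorded.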

[12] = NCI Yeast Anticancer Drug Screen. Data for the mlh1 strain (AID 171);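 further: 0% = growth of vehicle-treated control cultures of the same strain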; conditions: S. cerevisiae mlh1 strain growth inhibition, active compounds read high
In short: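 Measured: yeast growth. Reference: vehicle-treated controls. Organism: strain with a defined alteration affecting DNA damage repair or cell cycle control, treated with compound.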

[13] = NCI Yeast Anticancer Drug Screen. Data for the sgs1 strain (AID 173);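 further: 0% = growth of vehicle-only control cultures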; conditions: S. cerevisiae sgs1 mutant, active compounds read high
In short: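 Each compound was added to cultures of the altered yeast strain. Growth was recorded, and inhibition was derived by comparison with vehicle controls.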

[14] = NCI Yeast Anticancer Drug Screen. Data for the mlh1 rad18 strain (AID 175); conditions: S. cerevisiae mlh1 rad18 strain growth inhibition, active compounds read high
In short: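 Genetically defined yeast (DNA repair-deficient) exposed to compounds; growth inhibition determined relative to vehicle.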

[15] = NCI Yeast Anticancer Drug Screen. Data for the rad18 strain (AID 177); conditions: S. cerevisiae rad18 mutant growth inhibition, active compounds read high
In short: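 Vehicle-treated cultures served as the baseline for scoring compound-induced growth inhibition in DNA-repair-mutant yeast.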

[16] = at 5.0 µM (retest, dose inferred, filed as 0.5)
[17] = at 50.0 µM (retest, dose inferred, filed as 5.0)

O=C1C=CC(=Nc2ccc3c(c2)Cc2cc(Cl)ccc2-3)O1
growth inhibition ([1]; at 1.2 µM): -3% | growth inhibition ([1]; at 3.7 µM): 10% | growth inhibition ([1]; at 11.0 µM): 56% | growth inhibition ([1]; at 33.0 µM): 99% (active) | growth inhibition ([1]; at 100.0 µM): 98% (active) | growth inhibition ([2]; at 1.2 µM): 78% (active) | growth inhibition ([2]; at 3.7 µM): 90% (active) | growth inhibition ([2]; at 11.0 µM): 98% (active) | growth inhibition ([2]; at 33.0 µM): 99% (active) | growth inhibition ([2]; at 100.0 µM): 96% (active) | growth inhibition ([3]; at 1.2 µM): 2% | growth inhibition ([3]; at 3.7 µM): 20% | growth inhibition ([3]; at 11.0 µM): 68% | growth inhibition ([3]; at 33.0 µM): 99% (active) | growth inhibition ([3]; at 100.0 µM): 99% (active) | growth inhibition ([4]; at 1.2 µM): -1% | growth inhibition ([4]; at 3.7 µM): 24% | growth inhibition [4, 16]: 25% | growth inhibition ([4]; at 11.0 µM): 78% (active) | growth inhibition ([4]; at 33.0 µM): 99% (active) | growth inhibition [4, 17]: 99% (active) | growth inhibition ([4]; at 50.0 µM): 99.5% (active) | growth inhibition ([4]; at 100.0 µM): 96% (active) | growth inhibition ([5]; at 1.2 µM): 6% | growth inhibition ([5]; at 3.7 µM): 19% | growth inhibition [5, 16]: 34% | growth inhibition ([5]; at 11.0 µM): 68% | growth inhibition ([5]; at 33.0 µM): 99% (active) | growth inhibition [5, 17]: 100% (active) | growth inhibition ([5]; at 50.0 µM): 99% (active) | growth inhibition ([5]; at 100.0 µM): 98% (active) | growth inhibition ([6]; at 1.2 µM): 10% | growth inhibition ([6]; at 3.7 µM): 32% | growth inhibition ([6]; at 11.0 µM): 91% (active) | growth inhibition ([6]; at 33.0 µM): 99% (active) | growth inhibition ([6]; at 100.0 µM): 97% (active) | growth inhibition [7, 16]: 49% | growth inhibition [7, 17]: 100% (active) | growth inhibition ([7]; at 50.0 µM): 99.5% (active) | growth inhibition ([8]; at 1.2 µM): -1% | growth inhibition ([8]; at 3.7 µM): 3% | growth inhibition ([8]; at 11.0 µM): 23% | growth inhibition ([8]; at 33.0 µM): 98% (active) | growth inhibition ([8]; at 100.0 µM): 97% (active) | growth inhibition [9, 16]: 7% | growth inhibition [9, 17]: 99% (active) | growth inhibition ([9]; at 50.0 µM): 98.2% (active) | growth inhibition ([10]; at 1.2 µM): 4% | growth inhibition ([10]; at 3.7 µM): 12% | growth inhibition [10, 16]: 7% | growth inhibition ([10]; at 11.0 µM): 96% (active) | growth inhibition ([10]; at 33.0 µM): 99% (active) | growth inhibition [10, 17]: 99% (active) | growth inhibition ([10]; at 50.0 µM): 99.7% (active) | growth inhibition ([10]; at 100.0 µM): 97% (active) | growth inhibition ([11]; at 1.2 µM): 5% | growth inhibition ([11]; at 3.7 µM): 28% | growth inhibition ([11]; at 11.0 µM): 100% (active) | growth inhibition ([11]; at 33.0 µM): 99% (active) | growth inhibition ([11]; at 100.0 µM): 98% (active) | growth inhibition ([12]; at 1.2 µM): 9% | growth inhibition ([12]; at 3.7 µM): 21% | growth inhibition ([12]; at 11.0 µM): 74% (active) | growth inhibition ([12]; at 33.0 µM): 99% (active) | growth inhibition ([12]; at 100.0 µM): 98% (active) | growth inhibition ([13]; at 1.2 µM): 11% | growth inhibition ([13]; at 3.7 µM): 48% | growth inhibition ([13]; at 11.0 µM): 88% (active) | growth inhibition ([13]; at 33.0 µM): 99% (active) | growth inhibition ([13]; at 100.0 µM): 98% (active) | growth inhibition [14, 16]: 32% | growth inhibition [14, 17]: 99% (active) | growth inhibition ([14]; at 50.0 µM): 84.2% (active) | growth inhibition ([15]; at 1.2 µM): 10% | growth inhibition ([15]; at 3.7 µM): 36% | growth inhibition ([15]; at 11.0 µM): 95% (active) | growth inhibition ([15]; at 33.0 µM): 99% (active) | growth inhibition ([15]; at 100.0 µM): 97% (active)

O=c1c(Br)cc2c(-c3ccccc3)c3cc(Br)c(O)c(Br)c3oc-2c1Br
growth inhibition ([1]; at 1.2 µM): -1% | growth inhibition ([1]; at 3.7 µM): 11% | growth inhibition ([1]; at 11.0 µM): 9% | growth inhibition ([1]; at 33.0 µM): 0% | growth inhibition ([1]; at 100.0 µM): -4% | growth inhibition ([2]; at 1.2 µM): 1% | growth inhibition ([2]; at 3.7 µM): 23% | growth inhibition ([2]; at 11.0 µM): 38% | growth inhibition ([2]; at 33.0 µM): 57% | growth inhibition ([2]; at 100.0 µM): 39% | growth inhibition ([3]; at 1.2 µM): 0% | growth inhibition ([3]; at 3.7 µM): -2% | growth inhibition ([3]; at 11.0 µM): 9% | growth inhibition ([3]; at 33.0 µM): 28% | growth inhibition ([3]; at 100.0 µM): 23% | growth inhibition ([4]; at 1.2 µM): -54% | growth inhibition ([4]; at 3.7 µM): 24% | growth inhibition [4, 16]: 22% | growth inhibition ([4]; at 11.0 µM): 89% (active) | growth inhibition ([4]; at 33.0 µM): 87% (active) | growth inhibition [4, 17]: 13% | growth inhibition ([4]; at 50.0 µM): 80.8% (active) | growth inhibition ([4]; at 100.0 µM): 80% (active) | growth inhibition ([5]; at 1.2 µM): 1% | growth inhibition ([5]; at 3.7 µM): 4% | growth inhibition [5, 16]: 54% | growth inhibition ([5]; at 11.0 µM): -1% | growth inhibition ([5]; at 33.0 µM): -3% | growth inhibition [5, 17]: 28% | growth inhibition ([5]; at 50.0 µM): 78.4% (active)
